From article PMC4336329 (PLoS ONE, 2015)
Screen size: about 310,000 compounds; about 14,000 (4.5%) showed an effect of 50% or more. The effect is printed as a negative number. The entries come from a sample that favours strong results as a whole.

Biological target: human ether-à-go-go-related gene (hERG) potassium channel (human, UniProt Q12809)
Test: primary screen, population patch clamp on CHO cells stably expressing hERG; higher = less effect of the substance
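Note: peak tail current of the secondary pulse compared with the same well before compound.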

Sequence of human ether-à-go-go-related gene (hERG) potassium channel (Q12809 whole entry, looked up): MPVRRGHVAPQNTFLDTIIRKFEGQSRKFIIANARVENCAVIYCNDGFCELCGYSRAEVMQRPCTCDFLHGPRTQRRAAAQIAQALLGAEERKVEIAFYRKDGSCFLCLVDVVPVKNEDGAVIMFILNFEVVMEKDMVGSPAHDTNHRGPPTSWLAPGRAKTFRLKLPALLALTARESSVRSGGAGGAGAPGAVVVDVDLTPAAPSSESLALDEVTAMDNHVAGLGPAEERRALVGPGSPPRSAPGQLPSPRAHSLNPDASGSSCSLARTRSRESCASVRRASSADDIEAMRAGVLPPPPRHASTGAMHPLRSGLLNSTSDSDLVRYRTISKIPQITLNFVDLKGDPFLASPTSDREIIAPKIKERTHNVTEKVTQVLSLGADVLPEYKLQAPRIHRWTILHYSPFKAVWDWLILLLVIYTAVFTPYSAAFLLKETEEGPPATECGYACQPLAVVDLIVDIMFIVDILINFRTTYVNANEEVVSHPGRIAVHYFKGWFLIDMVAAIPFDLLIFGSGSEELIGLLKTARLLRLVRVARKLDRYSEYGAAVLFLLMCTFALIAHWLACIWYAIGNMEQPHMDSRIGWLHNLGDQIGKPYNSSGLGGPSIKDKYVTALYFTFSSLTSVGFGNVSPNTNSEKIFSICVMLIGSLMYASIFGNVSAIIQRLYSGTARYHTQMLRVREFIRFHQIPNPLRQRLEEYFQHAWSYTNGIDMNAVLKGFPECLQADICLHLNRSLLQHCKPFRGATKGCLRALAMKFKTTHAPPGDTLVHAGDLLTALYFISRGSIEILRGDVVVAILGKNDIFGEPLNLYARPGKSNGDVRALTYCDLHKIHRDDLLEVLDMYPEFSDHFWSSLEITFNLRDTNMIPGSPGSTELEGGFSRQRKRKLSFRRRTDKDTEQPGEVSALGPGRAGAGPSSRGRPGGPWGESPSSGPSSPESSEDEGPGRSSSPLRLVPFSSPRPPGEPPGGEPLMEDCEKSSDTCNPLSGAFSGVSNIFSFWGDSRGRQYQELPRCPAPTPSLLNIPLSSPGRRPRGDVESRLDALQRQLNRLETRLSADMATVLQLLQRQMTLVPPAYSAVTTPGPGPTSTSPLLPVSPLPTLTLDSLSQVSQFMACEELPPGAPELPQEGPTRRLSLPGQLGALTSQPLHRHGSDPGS

SMILES | hERG current change (%, negative = inhibition) at 10uM [%]
CCOc1ccc(N(CC(=O)NCCc2ccc(OC)cc2)S(C)(=O)=O)cc1 | -0.0301
CCn1c(=O)cc(OCC(=O)N2CCN(c3cccc(C(F)(F)F)c3)CC2)c2ccccc21 | -48.2
Nc1nc(-c2ccc(Cl)cc2)cn1N | -2.98
CC(=O)c1cc(CN2CCN(CCc3ccccc3)C(CCO)C2)cs1 (stereo not shown) | -54.4
CCCNC(=O)c1ccc2c(c1)ncn2-c1cc(C)cc(C)c1 | -55.1
Cc1cc(C)cc(NC(=O)C2CCN(C(=O)[C@@H]3Cc4ccccc4CN3)CC2)c1 | -67.7
CC1CCN(CCCNC(=O)CN2CCN(Cc3ccc(Cl)cc3)C2=O)CC1 | -55.2
NC(=O)C1=C[C@H](C2CCCCC2)C[C@H](OCc2ccc(CO)cc2)O1 | 2.51
COc1cc(C)c(NC(=S)Nc2cccc(Cl)c2)cc1OC | 6.72
CC(C)C(NC(=O)c1ccc(F)cc1)C(=O)Nc1cccnc1 (stereo not shown) | 0.585
COc1cc(OC)cc(C(=O)Nn2cc(C(=O)N3CCN(C)CC3)c3ccccc3c2=O)c1 | 2.72
CN(C)c1ccc(NC(=S)NC(=O)/C=C/c2ccc(Cl)cc2)cc1 | 2.39
CCOc1ccccc1N1CCN(C(=O)COc2ccc3c(C)cc(=O)oc3c2)CC1 | -6.28
O=C(CN1CCN(c2ccccc2F)CC1)Nc1ccccc1F | -1.86
CCN(c1ccccc1)S(=O)(=O)c1ccc(Cl)c(NC(=O)CSc2nnc(C)s2)c1 | -24.2
CN(C)CCOc1ccccc1-c1ccccc1.O=C(O)C(=O)O | -4.52
Cn1cc(Br)c(C(=O)NC2CCCCCC2)n1 | 2.74
Cc1cccc(N2CC(C(=O)O)CC2=O)c1 (stereo not shown) | -15.2
O=C(CCCOc1ccccc1)Nc1ccc(Br)cc1 | 22.3
Cc1ccc(S(=O)(=O)NC(C)(C)CN2CCCCC2)cc1 | 3.77
COCCn1c(SCC(=O)Nc2cc(C)nn2-c2ccccc2)nnc1-c1ccncc1 | -37.7
CCOc1ccc(NC(=O)CN(C)C(=O)C2CCN(C(=O)c3ccc(Cl)cc3)CC2)cc1OCC | -48.1
O=C1c2cccc3cccc(c23)C(=O)N1CCCN1CCN(c2ccc(F)cc2)CC1 | -69.2
CCOC(=O)c1cnc2c(C)cc(Cl)cc2c1NCCCN1CCOCC1 | 1.44
CCCCn1c(=NC(=O)c2ccc3c(c2)OCO3)c(C#N)cc2c(=O)n3cccc(C)c3nc21 | -5.68
COc1ccccc1CNC(=O)C1CCN(Cc2nc(-c3cccc(Cl)c3)oc2C)CC1 | -78
CS(=O)(=O)c1nc(S(=O)(=O)c2ccc(Cl)cc2)c(N2CCOCC2)s1 | 12.1
Cc1cccc(NC(=S)N(C)C2CCCCC2)c1 | 5.51

SMILES | hERG current change (%, negative = inhibition) at 10uM [%]
COCCNC(=O)c1cc2sccc2n1C | 1.67
Cc1cccc(C(=O)N2CCN(c3ccc([N+](=O)[O-])c(NCc4ccco4)c3)CC2)c1 | -34
COc1ccc2c(c1)C=C(CN1CCN(C(C)C)C(CCO)C1)CO2 (stereo not shown) | 5.68
O=C(O)CCSc1nnnn1-c1ccccc1 | -1.42
CCS(=O)(=O)N1CCC(C(=O)NCCCN2CCC(Cc3ccccc3)CC2)CC1 | -65.5
OCC(O)CSc1nc(-c2ccccc2)nc2c1CCC2 (stereo not shown) | 2.22
O=C(NC(=S)NCCCN1CCOCC1)c1ccc([N+](=O)[O-])cc1 | -33.4
COc1ccc(NC(=O)CNC(=O)C2CCCCC2)cc1 | 18.1
Cc1c(Cl)cccc1NC(=O)CSc1nc2ncc(Cl)cc2[nH]1 | 17.7
CC(C)CN(C(=O)CSc1nnnn1C)C1CCS(=O)(=O)C1 (stereo not shown) | 26
CC1CCC(C)(NS(=O)(=O)OCC(Cl)(Cl)Cl)CC1 (stereo not shown) | -21.7
NS(=O)(=O)c1ccc(NC(=O)c2cc(-c3cc(Cl)ccc3O)n[nH]2)cc1 | 15.7
O=C1c2ccccc2C(=O)N1CCCCSc1nnc2c(Cl)cc(Cl)cn12 | -80.2
Cc1ccc(-c2ccc(/C=N/N3C(=O)C4C5C=CC(C6CC56)C4C3=O)o2)c([N+](=O)[O-])c1 (stereo not shown) | -12.5
CC1CCCCN1C(=O)C1CCN(c2nc(-c3ccccc3)nc3c2CCC3)CC1 (stereo not shown) | -42.4
Fc1ccc(NC(=S)NC2CC3CCC(C2)N3Cc2ccco2)cc1 (stereo not shown) | -12.6
COc1ccc(CC(=O)Nc2cc(Cl)ccc2O)cc1 | -1.45
Cc1ccccc1OCC(=O)Nc1cccc(S(=O)(=O)NC2=NCCCCC2)c1 | -7.89
c1ccc(-n2cc(CN3CCCC3)c(-c3ccc4c(c3)OCO4)n2)cc1 | -73
CN(CC(=O)Nc1ccccc1Br)C(=O)CN1CCN(Cc2ccc(Cl)cc2)CC1 | -66.9
[O-][n+]1c2cc(C(F)(F)F)ccc2c2n1CCN=C2c1ccc(Cl)cc1 | -55.6
O=C(/C=C/c1ccc(N2CCOCC2)cc1)c1ccccc1 | -1.16
COc1ccc(N(CC(=O)NCc2ccccc2)S(=O)(=O)c2c(C)n[nH]c2C)cc1 | -35.6
CCOc1ccc(NS(=O)(=O)c2ccc(C(=O)NCCCN3CCCC3=O)cc2)cc1 | 7.23
COc1ccc2[nH]c(=O)c(CN(C(C)=O)c3ccc(C)cc3C)cc2c1 | 1.02
FC(F)(F)c1ccc(N2CCOCC2)c(Nc2nc3ccccc3n3cnnc23)c1 | 7.53
Cc1ccc(C(C)C)c(OCCn2ccnc2C)c1.O=C(O)C(=O)O | -35.1
